The text below walks through data of PubChem BioAssay (NCI).

The panel holds about 83,000 compounds, 20% with a hit somewhere; the sample as a whole holds those more often.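 Activity criterion: percent growth below 10, measured after cells in 96-well plates were exposed to a single compound concentration for 48 hours.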 Unmarked numbers belong to inactive results. Active and inactive are the calls of the source.

The test system of this test is HL-60(TB) leukemia. Nature of the test: NCI-60 one-dose screen, 48 h (100 = growth as untreated, 0 = no growth, -100 = all killed). The note with it: 10 µM unless noted.
Turning to `COc1cc(C2=Nc3c/c(=C\c4c(O)[nH]c5ccc(Cl)cc45)ccc3=N2)cc(OC)c1OC`, the growth is 11.8%. As for `CC(C)(C)c1ccc(S(=O)(=O)N[C@H]2CC[C@H]3[C@@H]4CCc5cc(O)ccc5[C@H]4CC[C@]23C)cc1`, the growth was 23%. Take `COc1ccc(NC(=O)c2sc3nc(C)c(C(C)=O)cc3c2N)cc1`: the growth is 94%. On to `O=S(=O)(Nc1ccc(OC(F)F)cc1)c1ccc(-c2cnc(C3CC3)o2)cc1`, for which the growth was 64.7%.

In the case of `C=C1C(=O)O[C@H]2[C@H]1CC/C(COC(=O)CCCCCCCCC(=O)OC/C1=C/CC[C@@]3(C)O[C@H]3[C@H]3OC(=O)C(=C)[C@@H]3CC1)=C\CC[C@@]1(C)O[C@@H]21`, the growth is -32.8% (active).
